Consider 77 compounds from PubChem BioAssay AID624405 (Broad Institute, 2012).

Screen size: about 1,900 compounds; about 250 (13%) were called active. About 4% were inconclusive and are not listed.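 Rule for the calls: active = fitted curve reaches 40% rescue activity at or below the top valid dose, in every test run; inconclusive = test runs disagree, some active and some inactive; inactive = every run misses the threshold or moves the wrong way.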 Only a sample is shown. Potency and affinity values are given separately.

A short description of the assay: suppressors of statin myotoxicity in myotubes, dose response, cell-based, C2C12 myotubes, ATP luminescence, cherry pick (AID 624405).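 Note: myotubes are challenged with simvastatin at 10 µM to lower ATP.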 The settings on record: C2C12 myotubes + simvastatin, 48 h, scaled: DMSO wells 0, geranylgeraniol wells 100; series mostly up to 19.5 µM; rescue activity (ATP increase): at the top concentration.
Regarding `CC(C)(Oc1ccc(Cl)cc1)C(=O)NCc1ccco1`, the “rescue activity (ATP increase)” value is -10.1% (inactive).
With `CN1CCN(c2ccc(NC(=S)NC(=O)c3cccc4c(Br)cccc34)cc2)CC1`, the “rescue activity (ATP increase)” value was 12.4% (inactive).
Consider `C[C@@H]1CCCCO[C@@H](CN(C)C(=O)Nc2ccc(C(F)(F)F)cc2)[C@H](C)CN([C@@H](C)CO)C(=O)c2cc(NC(=O)c3ccccc3)ccc2O1`, for which the “rescue activity (ATP increase)” value was 4.74% (inactive).
With `Cc1ccc(S(=O)(=O)N(C)C[C@H]2Oc3ccc(NC(=O)Cc4ccccc4)cc3CC(=O)N([C@@H](C)CO)C[C@@H]2C)cc1`, the “rescue activity (ATP increase)” value was 10.6% (inactive).
As to `C[C@@H]1CCCCO[C@H](CN(C)S(=O)(=O)c2ccc(Cl)cc2)[C@@H](C)CN([C@@H](C)CO)C(=O)c2cc(NS(C)(=O)=O)ccc2O1`, the “rescue activity (ATP increase)” value is 17.1% (inactive).
Regarding `COc1ccc(C(=O)c2ccc(OC)cc2O)c(O)c1`, the “rescue activity (ATP increase)” value is -31.7% (inactive).
The result for `C[C@H]1CN([C@@H](C)CO)C(=O)Cc2cc(NC(=O)CCCCCC(=O)Nc3ccccc3N)ccc2O[C@@H]1CN(C)Cc1ccc(C(F)(F)F)cc1` reads 26.4% [at 16 µM] (inactive); that for `C[C@H](CO)N1C[C@H](C)[C@H](CN(C)Cc2ccc(C(F)(F)F)cc2)Oc2ccc(NC(=O)CCCCCC(=O)Nc3ccccc3N)cc2CC1=O`, 4.41% (inactive).
In the case of `Cc1onc(-c2ccccc2)c1C(=O)OCC(=O)Nc1ccc2c(c1)OCO2`, the “rescue activity (ATP increase)” value is 11.4% (inactive).
In the case of `Cc1ccc(NC(=O)C(=S)NCc2ccco2)cc1`, the “rescue activity (ATP increase)” value was -12.1% (inactive).
For the compound `FC(F)(F)c1cccc(-c2nnc(-c3ccccc3)c(N3CCOCC3)n2)c1`, the “rescue activity (ATP increase)” value was -100% (inactive).
As for `Cc1ccc(Nc2cc(=O)[nH]c(=O)[nH]2)c(C)c1`, the “rescue activity (ATP increase)” value was 3.31% (inactive).
With `COCC(=O)N1C[C@H]2[C@@H](c3ccccc31)[C@@H](CO)N2Cc1ccc(OC)cc1`, the “rescue activity (ATP increase)” value was -32.2% (inactive).
As for `CCCNC(=O)N(C)C[C@@H]1Oc2cc(-c3ccccc3)ccc2S(=O)(=O)N([C@@H](C)CO)C[C@@H]1C`, the “rescue activity (ATP increase)” value is -7.2% (inactive).
With `CC(C)NC(=O)Nc1ccc2c(c1)C(=O)N([C@@H](C)CO)C[C@H](C)[C@H](CN(C)Cc1ccccc1)O2`, the “rescue activity (ATP increase)” value was 7.77% (inactive).
The same measure for `COc1ccc(NC(=O)CSc2nnc(-c3ccccc3Cl)n2Cc2ccco2)c(OC)c1`: 13.5% (inactive).
Take `COc1ccc2cc(C(=O)O)n(CC(=O)c3ccccc3)c2c1`: the “rescue activity (ATP increase)” value was 25.9% (inactive).
The same measure for `CCC(CC)C(=O)c1c[nH]c(C(=O)NCC2CCCO2)c1` (configuration not stated): 8.18% (inactive); for `CN1C[C@H]2[C@@H](c3ccccc31)[C@H](CO)N2Cc1ccccc1`: 1.69% (inactive); for `O=C(c1ccc(F)cc1)N1CCC(N2CCCCCC2)CC1`: -15.7% (inactive).
As for `CCc1cccc(NS(=O)(=O)c2ccc(-n3cccn3)cc2)c1`, the “rescue activity (ATP increase)” value was 37.6% (inactive).
Turning to `Cc1ccc(NS(=O)(=O)c2ccc(-n3cccn3)cc2)cc1Cl`, the “rescue activity (ATP increase)” value is 17.5% (inactive).
Consider `Cc1ccc(C)c(NS(=O)(=O)c2ccc(-n3cccn3)cc2)c1`, for which the “rescue activity (ATP increase)” value is 31.4% (inactive).
Take `CC(C)c1ccc(NS(=O)(=O)c2ccc(-n3cccn3)cc2)cc1`: the “rescue activity (ATP increase)” value is 7.18% (inactive).
Take `COc1ccc(C#Cc2cnc3c(c2)C(=O)N([C@H](C)CO)C[C@H](C)[C@@H](CN(C)C(=O)Nc2cccc(OC)c2)O3)cc1`: the “rescue activity (ATP increase)” value was 32.5% (inactive).
The same measure for `COc1cc(C(=O)OCCN2CCOCC2)ccc1O`: 0.799% (inactive); for `C[C@@H]1CN([C@@H](C)CO)C(=O)c2cccc(NC(=O)C3CCCCC3)c2O[C@@H]1CN(C)S(=O)(=O)c1ccc(Cl)cc1`: 6.54% (inactive); for `C[C@H](CO)N1C[C@H](C)[C@H](CN(C)S(C)(=O)=O)OCCCC[C@H](C)Oc2ccc(NS(=O)(=O)c3ccc(F)cc3)cc2C1=O`: 20% (inactive).
As to `COc1ccc(-c2cnc3c(c2)C(=O)N([C@H](C)CO)C[C@H](C)[C@H](CN(C)S(=O)(=O)c2ccc(F)cc2)O3)cc1`, the “rescue activity (ATP increase)” value was 22.4% (inactive).
Turning to `Cc1[nH]nc2c1C(c1ccsc1)C(C#N)=C(N)O2` (configuration not stated), the “rescue activity (ATP increase)” value was 15.8% (inactive).
Take `OC[C@H]1[C@H]2c3ccccc3NC[C@H]2N1Cc1ccccc1Cl`: the “rescue activity (ATP increase)” value is -8.25% (inactive).
On to `CCC(CC)C(=O)Nc1cccc(/C(C)=N/NC(=O)c2ccccc2Cl)c1`, for which the “rescue activity (ATP increase)” value was -38.2% (inactive).
On to `COc1cc(OC)cc(C(=O)Nc2ccccc2C(=O)N2CCCC2)c1`, for which the “rescue activity (ATP increase)” value was 4.03% (inactive).
With `O=C(NCc1ccncc1)Nc1ccccc1Cl`, the “rescue activity (ATP increase)” value is 3.84% (inactive).
On to `C[C@@H]1CN([C@@H](C)CO)C(=O)Cc2cc(NS(=O)(=O)c3ccc(Cl)cc3)ccc2O[C@@H]1CN(C)Cc1ccc(C(F)(F)F)cc1`, for which the “rescue activity (ATP increase)” value was 7.12% (inactive).
For `C[C@@H]1CN([C@@H](C)CO)C(=O)c2cccc(NS(=O)(=O)c3ccccc3)c2O[C@@H]1CN(C)S(=O)(=O)c1cccs1`, the “rescue activity (ATP increase)” value was 25.9% (inactive).
With `O=C(Cn1cnc2c(nnn2Cc2ccc(F)cc2)c1=O)NC1CCCC1`, the “rescue activity (ATP increase)” value was -82.2% [at 10 µM] (inactive).
Turning to `O=C1c2ccccc2NC(c2cccc(F)c2)N1Cc1ccco1` (configuration not stated), the “rescue activity (ATP increase)” value was 16.9% (inactive).
As for `C[C@H](CO)N1C[C@H](C)[C@@H](CN(C)S(=O)(=O)c2cccs2)OCCCC[C@H](C)Oc2ccc(NC(=O)Nc3ccc(F)cc3)cc2C1=O`, the “rescue activity (ATP increase)” value was -8.95% (inactive).
Regarding `CCc1ccc(C(O)(CC(C)C)C(CN2CCOCC2)c2ccccc2)cc1` (configuration not stated), the “rescue activity (ATP increase)” value was 30.6% (inactive).
The result for `N#CC(c1ccc(Cl)cc1)c1ccc(Cl)nn1` (configuration not stated) reads 23.7% (inactive); that for `Cc1cc(C)n(CC(=O)N2c3ccccc3Sc3ccccc32)n1`, -1.56% (inactive).
The result for `O=C(COC(=O)Cc1ccccc1F)NCc1ccc(Cl)cc1` reads -19.9% (inactive); that for `CCOC(=O)C(C)C1(O)c2ccccc2-c2ncccc21` (configuration not stated), -4.05% (inactive); that for `CN1C[C@H]2[C@@H](c3ccccc31)[C@@H](CO)N2Cc1ccccc1`, 5.51% (inactive).
`CCOc1ccc(N(CC(=O)NCc2ccco2)S(=O)(=O)c2ccc(OC)c(OC)c2)cc1`: the “rescue activity (ATP increase)” value is 11.6% (inactive).
The result for `CC(=O)N1c2ccc(S(=O)(=O)NCCC(=O)NCCc3ccc(C)cc3)cc2CC1C` (configuration not stated) reads -9.48% (inactive); that for `Nc1nnc(-c2ccccc2)c(-c2ccccc2)n1`, 15.7% (inactive).
For `O=S(=O)(NC1=NCCC1)c1ccc(F)cc1`, the “rescue activity (ATP increase)” value was 27.9% (inactive).
As for `C[C@@H]1CCCCO[C@@H](CN(C)S(=O)(=O)c2cccs2)[C@@H](C)CN([C@@H](C)CO)C(=O)c2cc(NC(=O)Nc3ccc(F)cc3)ccc2O1`, the “rescue activity (ATP increase)” value was 2.39% (inactive).
Consider `C[C@@H]1CCCCO[C@H](CN(C)C(=O)NC2CCCCC2)[C@H](C)CN([C@@H](C)CO)C(=O)c2cc(NS(=O)(=O)c3cccs3)ccc2O1`, for which the “rescue activity (ATP increase)” value was 21.2% (inactive).
In the case of `Cc1cc(S(=O)(=O)Nc2nc(CN3CCOCC3)nc3sc4c(c23)CCCC4)ccc1F`, the “rescue activity (ATP increase)” value is -8.27% (inactive).
Turning to `C[C@H]1CN([C@@H](C)CO)C(=O)Cc2cc(NC(=O)Cc3ccccc3)ccc2O[C@@H]1CN(C)Cc1ccc(Cl)c(Cl)c1`, the “rescue activity (ATP increase)” value is 22.2% (inactive).
As for `C[C@H]1CN([C@@H](C)CO)C(=O)Cc2cc(NC(=O)CCCCCC(=O)Nc3ccccc3N)ccc2O[C@@H]1CN(C)Cc1ccc(Cl)c(Cl)c1`, the “rescue activity (ATP increase)” value was 37.1% [at 18 µM] (inactive).
With `CC1CCCCN1S(=O)(=O)c1ccc(C(=O)Nc2sccc2C(N)=O)cc1` (configuration not stated), the “rescue activity (ATP increase)” value is 39% (inactive).
`O=C(CNC(=O)c1ccc(Br)cc1)N/N=C/c1cccnc1`: the “rescue activity (ATP increase)” value was 11.2% (inactive).
Consider `C[C@@H]1CCCCO[C@@H](CN(C)CC2CCCCC2)[C@@H](C)CN([C@H](C)CO)C(=O)c2cc(NC(=O)Nc3ccc4c(c3)OCO4)ccc2O1`, for which the “rescue activity (ATP increase)” value is -13.1% [at 21 µM] (inactive).
As to `C[C@@H]1CN([C@H](C)CO)C(=O)c2cc(NC(=O)Nc3ccc(C(F)(F)F)cc3)ccc2O[C@H]1CN(C)Cc1ccc(C(=O)Nc2ccccc2N)cc1`, the “rescue activity (ATP increase)” value was 27.5% [at 16 µM] (inactive).
Turning to `C[C@@H]1CN([C@H](C)CO)C(=O)c2cccc(NC(=O)C3CCOCC3)c2O[C@@H]1CN(C)Cc1ccc(C(=O)Nc2ccccc2N)cc1`, the “rescue activity (ATP increase)” value was 39% (inactive).
Consider `C[C@H]1CN([C@@H](C)CO)C(=O)c2cc(NC(=O)Nc3ccc(C(F)(F)F)cc3)ccc2O[C@H]1CN(C)Cc1ccc(C(=O)Nc2ccccc2N)cc1`, for which the “rescue activity (ATP increase)” value was 44.6% [at 18 µM] (inactive).
The same measure for `C[C@@H]1CN([C@@H](C)CO)C(=O)c2cccc(NC(=O)c3nc4ccccc4s3)c2O[C@H]1CN(C)Cc1ccc(C(=O)Nc2ccccc2N)cc1`: 14.9% (inactive).
For `C[C@@H]1CN([C@@H](C)CO)C(=O)c2cccc(NC(=O)Nc3ccccc3)c2O[C@H]1CN(C)Cc1ccc(C(=O)Nc2ccccc2N)cc1`, the “rescue activity (ATP increase)” value was 25.3% (inactive).
The same measure for `C[C@@H]1CN([C@@H](C)CO)C(=O)c2cc(NC(=O)Nc3ccc(C(F)(F)F)cc3)ccc2O[C@@H]1CN(C)Cc1ccc(C(=O)Nc2ccccc2N)cc1`: 4.69% (inactive).
Take `C[C@@H]1CN([C@H](C)CO)C(=O)c2cccc(NC(=O)c3nc4ccccc4s3)c2O[C@@H]1CN(C)C(=O)Nc1cccc2ccccc12`: the “rescue activity (ATP increase)” value is 24% (inactive).
The result for `C[C@H](CO)N1C[C@H](C)[C@H](CN(C)Cc2ccc(C(=O)Nc3ccccc3N)cc2)Oc2ccc(NC(=O)Nc3ccc(C(F)(F)F)cc3)cc2C1=O` reads 13.2% [at 16 µM] (inactive); that for `O=C(O)CCC(C(=O)O)n1c(O)c(C2=c3ccccc3=NC2=O)sc1=S` (configuration not stated), -21% (inactive).
As to `COc1ccc(C(=O)N2C[C@H]3[C@@H](c4ccccc42)[C@H](CO)N3Cc2ccccc2)cc1`, the “rescue activity (ATP increase)” value was 16.5% [at 21 µM] (inactive).
Consider `C[C@H]1CN([C@@H](C)CO)C(=O)c2cccc(NC(=O)Nc3ccc(C(F)(F)F)cc3)c2O[C@@H]1CN(C)S(=O)(=O)c1ccc(Cl)cc1`, for which the “rescue activity (ATP increase)” value was -65.9% (inactive).
The same measure for `C[C@H]1CCCCO[C@H](CN(C)C(=O)Nc2cccc3ccccc23)[C@@H](C)CN([C@@H](C)CO)C(=O)c2cc(NC(=O)Nc3ccc4c(c3)OCO4)ccc2O1`: 11.2% [at 21 µM] (inactive); for `COc1ccc(S(=O)(=O)N2CCN(c3ccc4nnc(-c5ccccc5)n4n3)CC2)cc1`: 30.8% (inactive); for `COc1ccc(-c2nc(CC(=O)O)cs2)cc1`: 7.8% (inactive).
With `COc1ccc(-c2noc(CCCOc3ccc(Cl)cc3Cl)n2)cc1`, the “rescue activity (ATP increase)” value was 4.69% (inactive).
As to `COc1ccc2sc(-c3ccccc3OC)c(-c3ccc(O)cc3)c2c1`, the “rescue activity (ATP increase)” value was -11.5% (inactive).
`C[C@@H]1CCCCO[C@@H](CN(C)S(=O)(=O)c2ccc(F)cc2)[C@@H](C)CN([C@H](C)CO)C(=O)c2cc(NC(=O)Nc3cccc4ccccc34)ccc2O1`: the “rescue activity (ATP increase)” value is -3.78% [at 21 µM] (inactive).
`C[C@@H]1CCCCO[C@H](CN(C)S(=O)(=O)c2cccs2)[C@H](C)CN([C@H](C)CO)C(=O)c2cc(NC(=O)Nc3ccc(F)cc3)ccc2O1`: the “rescue activity (ATP increase)” value was 19.6% (inactive).
For `C[C@H]1CN([C@@H](C)CO)C(=O)c2cccc(NC(=O)Nc3ccc4c(c3)OCO4)c2O[C@@H]1CN(C)CC1CCCCC1`, the “rescue activity (ATP increase)” value is 28.6% (inactive).
Turning to `C[C@H]1CN([C@@H](C)CO)C(=O)c2cccc(NC(=O)Nc3ccc(F)cc3)c2O[C@@H]1CN(C)CC1CCCCC1`, the “rescue activity (ATP increase)” value was -6.58% [at 21 µM] (inactive).
